21 molecules from PubChem BioAssay can be followed below.

A short description of test [1]: sensitizers of A549 cells to miR-34 induction, primary screen, imaging, A549 dox-inducible miR-34, nuclei and caspase counts (AID 1347080). Note: test concentration not given here. The following applies: A549 miR-34 inducible, Hoechst nuclei count, 48 h.
A short description of test [2]: survival rescue of mitochondrial mutant cells in low glucose, primary screen, MELAS cybrids, Rieske KO mouse fibroblasts, CellTiter-Glo (AID 1508586;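 active = mean z-score across replicates of 1.96 or higher in either the MELAS or the Rieske mutant cell line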;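 note: test concentration not given here; z relative to plate mean and SD of compound and empty wells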). (Cellular ATP, detected with luciferase, serves as a proxy for viable cell number.)
The nature of test [3]: viability rescue of complex I mutant cybrids, primary screen, cell-based, galactose medium, ATP luminescence (AID 1645843;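 active = z-score of at least 1.8 in each of two replicates, scored against plate mean and spread of sample wells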;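 note: positive z means more ATP and so rescue of galactose-driven cybrid death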). The settings on record: complex I mutant cybrid cells, 72 h, stronger effect = higher value.
Setting [4] is: stronger effect = lower value, cell number ratio, induced over uninduced.
Setting [5] is: measured here: relative caspase fold change +Dox/-Dox.
Where [6] appears, read: measured here: total cells with miR-34 induction, stronger effect = lower value.
Where [7] appears, read: measured here: total cells without miR-34 induction.
The mark [8] stands for this setting: MELAS cybrid survival, CellTiter-Glo 48 h, stronger effect = higher value.
The mark [9] stands for this setting: Rieske KO mouse fibroblast survival, CellTiter-Glo 72 h.

Several values for one entry are separate records, joined by “and”; a condition that tells them apart may be missing. Identical values can stand only once. Activity calls are given as the source filed them.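 Rule for the calls, unless noted: active = compounds whose cell count with miR-34 switched on is under 0.7 times the count with it off; inactive = the rest.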

With `CC(C)SC1OC(CO)C(O)C(O)C1O` (configuration not stated), the fold change was 0.887 (inactive) in test [1] (setting [4]) and 0.478 in test [1] (setting [5]). Further, the cell count in test [1] (setting [6]) turned out to be 8290; in test [1] (setting [7]), 9350. In addition, the results for the z-score in test [2] (setting [8]), in test [2] (setting [9]) and in test [3] were -0.322 (inactive), -0.813 and 0.635 (inactive), respectively.

As for `CC(C)(CCl)C(=O)Nc1ccc(C(F)(F)F)cc1`, the fold change in test [1] (setting [4]) is 0.859 (inactive); in test [1] (setting [5]) it was 1.51. Further, the cell count in test [1] (setting [6]) came out at 8340; in test [1] (setting [7]), 9720. Besides, the figures for the z-score in test [2] (setting [8]), in test [2] (setting [9]) and in test [3] were 0.804 (inactive), 0.128 and 0.14 (inactive), respectively.

Consider `COc1ccc(-c2ncnc3sc(C)c(C)c23)c2cccnc12`, for which the fold change is 0.949 (inactive) in test [1] (setting [4]) and 0.85 in test [1] (setting [5]). Also, the figures for the cell count in test [1] (setting [6]) and in test [1] (setting [7]) were 7370 and 7760, respectively. Besides, the z-score in test [2] (setting [8]) is 0.0989 (inactive); in test [2] (setting [9]), -0.295; in test [3] it was -0.525 (inactive).

For the molecule `Nc1[nH]c(=O)[nH]c(=O)c1N`, the values for the fold change in test [1] (setting [4]) and in test [1] (setting [5]) were 0.894 (inactive) and 0.315, respectively. The cell count in test [1] (setting [6]) was 8900; in test [1] (setting [7]), 9960. In addition, the z-score in test [2] (setting [8]) was 0.368 (inactive); in test [2] (setting [9]), 0.648; in test [3], 0.84 (inactive).

Take `Cc1nsc(NC(=O)N[C@@H]2CCCC[C@H]2c2ccccc2)n1`: the fold change was 0.821 (inactive) in test [1] (setting [4]) and 1.15 in test [1] (setting [5]). Besides, the cell count in test [1] (setting [6]) came to 7510; in test [1] (setting [7]), 9150. Besides, the z-score in test [2] (setting [8]) is 0.535 (inactive); in test [2] (setting [9]), -0.546; in test [3] it was 1.12 (inactive).

For `CN1CCN(Cc2ccc3nonc3c2)CC1CCO` (configuration not stated), the fold change was 0.893 (inactive) in test [1] (setting [4]) and 1.09 in test [1] (setting [5]). The cell count in test [1] (setting [6]) amounted to 8970; in test [1] (setting [7]) it was 10000. The z-score was -0.262 (inactive) in test [2] (setting [8]), -0.13 in test [2] (setting [9]) and -0.35 (inactive) in test [3].

Regarding `O=C1CN(c2ncnc3nc[nH]c23)CCN1CCc1ccccc1`, the fold change was 0.93 (inactive) in test [1] (setting [4]) and 1.88 in test [1] (setting [5]). The cell count stood at 8450 in test [1] (setting [6]) and 9080 in test [1] (setting [7]). Besides, the values for the z-score in test [2] (setting [8]), in test [2] (setting [9]) and in test [3] were -0.834 (inactive), -0.816 and -0.58 (inactive), respectively.

As to `O=C(CC(=O)C(F)(F)F)c1cccs1`, the fold change was 0.883 (inactive) in test [1] (setting [4]) and 0.164 in test [1] (setting [5]). The cell count in test [1] (setting [6]) is 8190; in test [1] (setting [7]), 9270. In addition, the z-score in test [2] (setting [8]) is -1.06 (inactive); in test [2] (setting [9]) it was 0.275; in test [3], -0.485 (inactive).

As for `Cc1nc2cc(C(=O)N(C)Cc3cc(-c4cccnc4)no3)ccc2s1`, the fold change in test [1] (setting [4]) was 0.86 (inactive); in test [1] (setting [5]) it was 2.36. For the same molecule, the results for the cell count in test [1] (setting [6]) and in test [1] (setting [7]) were 6380 and 7420, respectively. Besides, the z-score in test [2] (setting [8]) is -0.957 (inactive); in test [2] (setting [9]) it was -0.223; in test [3], -0.55 (inactive).

With `CCN(Cc1nccn1C)C(=O)c1cc(-c2cnc(C)nc2)nc2cc(F)ccc12`, the fold change is 0.881 (inactive) in test [1] (setting [4]) and 1.32 in test [1] (setting [5]). For the same molecule, the cell count stood at 8950 in test [1] (setting [6]) and 10200 in test [1] (setting [7]). Also, the z-score is -0.0942 (inactive) in test [2] (setting [8]), -0.488 in test [2] (setting [9]) and -0.2 (inactive) in test [3].

As for `CC1(C)OC2CO[C@@]3(COS(N)(=O)=O)OC(C)(C)OC3C2O1` (some centres not stated), the fold change in test [1] (setting [4]) was 0.947 (inactive) and 0.976 (inactive); in test [1] (setting [5]), 1.9 and 0.922. Further, the cell count is 9570 and 9420 in test [1] (setting [6]); 10100 and 9650 in test [1] (setting [7]). The z-score in test [2] (setting [8]) was 1.94 (inactive); in test [2] (setting [9]) it was -0.659; in test [3], 1.01 (inactive).

With `c1cc(-c2nc(Cc3ccsc3)no2)c2nccnc2c1`, the fold change was 0.89 (inactive) in test [1] (setting [4]) and 0.787 in test [1] (setting [5]). Further, the cell count in test [1] (setting [6]) turned out to be 8210; in test [1] (setting [7]) it was 9220. The figures for the z-score in test [2] (setting [8]), in test [2] (setting [9]) and in test [3] were -0.0904 (inactive), 1.15 and 0.105 (inactive), respectively.

On to `CNc1nc(-c2cccc(OC)c2)ncc1F`, for which the fold change is 0.868 (inactive) in test [1] (setting [4]) and 1.04 in test [1] (setting [5]). In addition, the cell count worked out at 8700 in test [1] (setting [6]) and 10000 in test [1] (setting [7]). The z-score was 0.0888 (inactive) in test [2] (setting [8]), -0.0676 in test [2] (setting [9]) and -0.485 (inactive) in test [3].

With `Cc1cccc(-n2cnc3cc(N)ccc32)c1`, the fold change in test [1] (setting [4]) was 0.889 (inactive); in test [1] (setting [5]) it was 1.07. Besides, the figures for the cell count in test [1] (setting [6]) and in test [1] (setting [7]) were 8160 and 9170, respectively. In addition, the values for the z-score in test [2] (setting [8]), in test [2] (setting [9]) and in test [3] were 1.59 (inactive), 0.221 and 0.94 (inactive), respectively.

As to `O=C(O)c1ccc2ccccc2n1`, the results for the fold change in test [1] (setting [4]) and in test [1] (setting [5]) were 0.876 (inactive) and 0.492, respectively. Further, the cell count is 7890 in test [1] (setting [6]) and 9000 in test [1] (setting [7]). Further, the results for the z-score in test [2] (setting [8]), in test [2] (setting [9]) and in test [3] were -1.05 (inactive), -0.692 and 0.485 (inactive), respectively.

For `CCn1ncc(NC(=O)Cn2cc(-c3cccc(-n4cccn4)c3)cn2)n1`, the fold change is 0.876 (inactive) in test [1] (setting [4]) and 1.27 in test [1] (setting [5]). Further, the cell count in test [1] (setting [6]) worked out at 2160; in test [1] (setting [7]), 2470. Also, the z-score in test [2] (setting [8]) is -0.0561 (inactive); in test [2] (setting [9]), -0.379; in test [3], -0.505 (inactive).

On to `CN(C)C(=O)c1cc(-c2cnc(-c3ccccn3)nc2)nc2cc(F)ccc12`, for which the fold change in test [1] (setting [4]) is 0.875 (inactive); in test [1] (setting [5]), 1.98. Besides, the cell count came to 8570 in test [1] (setting [6]) and 9790 in test [1] (setting [7]). The z-score was -0.444 (inactive) in test [2] (setting [8]), -0.334 in test [2] (setting [9]) and -0.41 (inactive) in test [3].

Turning to `CC(=O)NCC1CN(c2ccc(N3CCOCC3)c(F)c2)C(=O)O1` (configuration not stated), the fold change in test [1] (setting [4]) is 0.917 (inactive) and 0.981 (inactive); in test [1] (setting [5]), 1.72 and 0.989. The cell count was 6880 and 7480 in test [1] (setting [6]); 7500 and 7630 in test [1] (setting [7]). The z-score was -0.285 (inactive) in test [2] (setting [8]), 0.466 in test [2] (setting [9]) and 0.65 (inactive) in test [3].

Consider `CN(C)c1ccc(N=Nc2ccccc2C(=O)O)cc1`, for which the fold change is 0.742 (inactive) in test [1] (setting [4]) and 0.761 in test [1] (setting [5]). Moreover, the values for the cell count in test [1] (setting [6]) and in test [1] (setting [7]) were 2520 and 3400, respectively. The z-score is -1.2 (inactive) in test [2] (setting [8]), 0.626 in test [2] (setting [9]) and -0.36 (inactive) in test [3].

On to `Nc1ccc(Sc2ccc(N3C(=O)c4ccc(N)cc4C3=O)cc2)cc1`, for which the fold change is 0.816 (inactive) in test [1] (setting [4]) and 1.86 in test [1] (setting [5]). For the same molecule, the cell count in test [1] (setting [6]) stood at 8200; in test [1] (setting [7]) it was 10000. The z-score in test [2] (setting [8]) was 0.874 (inactive); in test [2] (setting [9]), 0.253; in test [3], -0.975 (inactive).

With `Fc1ccccc1-c1cc(NCc2ccncc2)n2nccc2n1`, the fold change was 1.06 (inactive) in test [1] (setting [4]) and 0.296 in test [1] (setting [5]). Moreover, the cell count in test [1] (setting [6]) turned out to be 4240; in test [1] (setting [7]) it was 4020. The z-score was -1.56 (inactive) in test [2] (setting [8]), -0.13 in test [2] (setting [9]) and 0.425 (inactive) in test [3].
